# Abeta rescue: compounds reversing amyloid beta toxicity in yeast. yeast expressing A-beta42, growth rescue, OD600, 48 h; response scale: 0% DMSO, 100% iron-clioquinol control. Potency, µM (titrated, usually from 46.1 µM), actives largely listed as activators. actives 0.063% (n = 410,000). AID 1347071; note: nearly all actives have a fitted effect of over 55% in size
#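 Yeast growth medium received pinned compounds, then yeast cells expressing toxic A-beta were added; plates incubated at 30 C for 48 hr. Growth read as absorbance at 600 nm, normalized to DMSO and equimolar FeCl3 plus clioquinol controls.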
# TDP-43 yeast inh: TDP-43 toxicity inhibition in yeast | TDP-43 expressing yeast growth rescue, BacTiter-Glo, 24 h | Potency, µM (series often up to 46.1 µM), for the others: at the top dose growth rescue (activation), actives largely listed as activators | actives 1.8% (n = 410,000) | AID 652104; note: % of control where 0% means no effect; nearly all actives have a fitted effect of over 50% in size
#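 Readout is BacTiter-Glo luminescence of cell growth, so inhibitors register as activators. TDP-43-expressing yeast at OD600=0.02 in galactose medium, after raffinose pregrowth to mid-log, were incubated with compound for 24 hr at 30 deg C.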
# FUS suppressor: FUS proteinopathy suppression in yeast; Potency, µM (doses to about 76.6 µM), usual class: activators; AID 1347120; actives 0.24% (n = 390,000); S. cerevisiae FUS-expressing, growth rescue, OD600, 24 h;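 note: plate controls were DMSO vehicle for no effect and reference control for full effect; nearly all actives have a fitted effect of over 55% in size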
#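 Steps: raffinose overnight preculture; dilution to OD 0.005 in 2% galactose minimal medium; compound addition (concentration series); 24hr at 30C, 99% humidity; absorbance read at 600 nm.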
# aSyn rescue: alpha-synuclein toxicity inhibition in yeast. Yeast expressing alpha-synuclein, growth rescue, BacTiter-Glo, 24 h. Potency, µM (doses to about 46.1 µM), for inactives: top-dose growth rescue (activation), usual class: activators. actives 0.14% (n = 370,000). AID 652106; note: % of control where 0% means no effect; nearly all actives have a fitted effect of over 65% in size
#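 Screening used galactose-induced yeast with toxic alpha-synuclein levels, exposed to compound for 24 hr at 30 deg C. Cell growth, read with BacTiter-Glo luminescence, gave the measured signal.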
# Active calls of the source: *; i = inactive; ? = inconclusive; / = no result given; [ ] = dose if it differs, or a comment. An excerpt weighted towards active compounds, which were near 2.1% of everything screened. Calls come from the whole dose curve; as a rule, active = well fitted curve in the direction sought with a large enough effect; inconclusive = small, poorly fitted or top-dose-only effect, or another doubt; inactive = no such curve, though single readings can be large; an effect the other way counts as inactive or inconclusive. Potency is the fitted concentration of half-maximal effect.
SMILES,Abeta rescue,TDP-43 yeast inh,FUS suppressor,aSyn rescue
CC(=O)CSc1ncnc2sc3c(c12)CCC3,i,25µM*,i,?
O=C1c2ccccc2-c2onc3ccc(N4CCCC4)c1c23,i,-17%,?,-18%
CCc1ccc(NC(=O)c2cc(C(C)=O)n3ccccc23)cc1,i,11µM*,i,/
COc1cc(-c2cc3nc(NC4CCCCC4)ccn3n2)cc(OC)c1OC,i,35µM*,i,1%
Cc1ccc(C(C)C)c(OCc2ccc(C(=O)N/N=C/c3cccc(O)c3O)cc2)c1,?,13µM*,i,13µM*
Cc1ccc2occ(CC(=O)Nc3c(C)cccc3C)c2c1,i,13µM*,i,/
COc1ccc(C(=O)NCC2COc3ccccc3O2)cc1S(=O)(=O)N1CCOCC1 (stereo unspecified),i,9%,/,4%
O=C(NC(=S)Nc1ccccc1N1CCCC1)c1cccs1,11µM*,?,i,0%
CC(C)(C)c1cc(NC(=O)COc2ccc(Br)cc2)n(-c2ccccc2)n1,i,20µM*,i,-3%
CC(C)(C)c1ccc(C(=O)N2CCN(CCNC(=O)C(=O)NCc3ccc(Cl)cc3)CC2)cc1,i,-8%,i,0%
Cc1cc(SCC(=O)N/N=C/c2ccc(O)c(O)c2O)c(C)cc1Br,i,5%,/,16µM*
Cc1ccc(NC(=O)C2COc3ccccc3O2)cc1 (stereo unspecified),i,5%,i,-3%
CCOc1ccccc1NC(=O)C1CCCC1,i,0%,i,0%
Cc1nc(C(=O)Nc2cc(Cl)ccc2Cl)nn1-c1cc(OC(C)C)c(Cl)cc1Cl,i,10%,i,5%
COC(=O)[C@]12C[C@H](CC(=O)NCC34CC5CC(CC(C5)C3)C4)C(=O)N(Cc3ccco3)C1=C[C@H](C(C)C)O[C@@H]2C1CC1,/,/,25µM*,/
CCOc1ccccc1CN1CCNC(=O)C1CC(=O)N(C)Cc1cnccn1 (stereo unspecified),i,-2%,i,-2%
O=C(OCc1nnc(-c2ccccc2)o1)c1ccc2c(c1)OCO2,i,3%,?,-3%
CN(C(=O)CCc1ccccc1F)C1CCCN(Cc2ccccc2F)C1 (stereo unspecified),i,20µM*,i,9%
CC1(OC(=O)C2CCCC2)C(=O)C=C2C=C(c3ccsc3)N(C3CCCCC3)C=C2C1=O (stereo unspecified),i,10µM*,i,-16%
O=S(=O)(NCC(c1ccco1)S(=O)(=O)c1cccs1)c1ccccc1 (stereo unspecified),i,?,i,/
Cc1nn(C)c(C)c1/C=C/C(=O)O,i,17%,i,8%
O=C(NCc1ccccc1F)c1sc2ncccc2c1-n1cccc1,i,20µM*,i,/
O=C1CC(=Nc2ccccc2)NN1c1ccccc1,?,16µM*,13µM*,12%
O=S1OC(c2ccccc2)c2cc(Cl)ccc21 (stereo unspecified),i,13µM*,i,-16%
O=C(Nc1ccccc1)Nc1cccc2cccnc12,i,7.1µM*,i,-9%
SMILES,Abeta rescue,TDP-43 yeast inh,FUS suppressor,aSyn rescue
CC(C)(C)OC(=O)NCCCC[C@H](NC(=O)c1nc[nH]c1C(=O)NC1CCN(C(=O)OC(C)(C)C)CC1)C(=O)OC(C)(C)C,i,15%,14µM*,-9%
Oc1ccc(NC(=S)Nc2ccccc2)cc1,i,-1%,i,1%
Cc1ccc(C2C(C(N)=S)=C(N)OC3=C2C(=O)CC(C)(C)C3)cc1 (stereo unspecified),i,0%,/,-8%
CCS(=O)(=O)n1nc(-c2ccco2)nc1SC,i,10%,i,-17%
CN1C(=O)/C(=C2\SC(N3CCCCCC3)=NC2=O)c2ccccc21,i,16µM*,i,7%
Cc1ccc(Cl)cc1-n1ncc2c(NC3CCCCC3)ncnc21,i,13µM*,i,/
O=C(COC(=O)c1cnccn1)Nc1ccccc1-c1ccccc1,i,19%,/,6%
Cc1cc(C)cc(OCC(=O)Nc2nc(-c3ccccn3)cs2)c1,i,13%,i,2%
Cc1cccnc1NC(=O)Nc1cccs1,i,5µM*,i,0%
COC(=O)[C@]12CCCCC=C1N(CCc1ccc(OC)c(OC)c1)C(=O)[C@H](CC(=O)NCc1ccccc1)C2,i,0%,?,1%
O=C1C=C(c2cc(F)ccc2F)C[C@@H](c2ccc(Cl)cc2)C1,i,20µM*,i,13%
CCCNCc1cc(Cl)c(OCC)c(Cl)c1,i,-14%,i,-5%
Cn1c(=O)c2[nH]c(N=NN3CCCCC3)nc2n(C)c1=O,i,-13%,i,-11%
COc1ccc(CCNC(=O)c2cc3n(n2)CCCN(Cc2ccc(C)cc2)C3=O)cc1OC,i,-2%,i,/
Cc1nn2c(=O)cc(COC(=O)c3ccc(NC(=O)COc4ccccc4F)cc3)nc2s1,i,6%,i,/
Cc1ccc(S(=O)(=O)n2nc(-n3c(C)ccc3C)c3c(F)cccc32)c2ccccc12,i,-3%,i,4%
CC(=O)Nc1ccc(NC(=O)C(C)OC(=O)CCCc2c[nH]c3ccccc23)cc1 (stereo unspecified),i,-13%,i,7%
Oc1ccc(N=Nc2ccccc2)cc1,i,18µM*,i,-15%
CCc1cccc2c(=O)c(C(=O)NCCN3CCOCC3)c[nH]c12,i,6%,i,2%
CC(C)(C)c1ccc(C(=O)NCCc2csc3nc(-c4ccccc4F)nn23)cc1,i,35µM*,?,/
O=C(Nc1ccccc1N1CCN(C(=O)c2ccccc2)CC1)c1cc(Br)ccc1Cl,i,?,25µM*,14%
O=C(Nc1ccc(F)c(Cl)c1)c1cc(C2CCCN(C(=O)c3cccs3)C2)on1 (stereo unspecified),i,22µM*,i,0%
Cc1cccn2c(=O)c(/C=C(\C#N)C(N)=O)c(N3CCN(c4cccc(Cl)c4)CC3)nc12,i,25µM*,?,-4%
CCOC(=O)c1cc(-c2ccccc2)n(-c2cccc(C(=O)Nc3cccc(C(C)=O)c3)c2)c1C,i,8%,?,/
O=C(CSc1nnc(-c2ccccn2)o1)Nc1ccccc1,i,-5%,i,-9%
SMILES,Abeta rescue,TDP-43 yeast inh,FUS suppressor,aSyn rescue
CC(=O)Nc1ccc(-c2ccnc3c2CC(C(=O)Nc2cccc(Oc4ccccc4)c2)O3)cc1 (stereo unspecified),i,?,11µM*,13%
O=C(c1ccc(N2CCN(C(=O)c3ccc(F)cc3F)CC2)cc1)c1cccc(F)c1,i,18µM*,i,10%
CC(C)CC(=O)N1CCN(Cc2ccccc2[N+](=O)[O-])CC1,i,5%[9.22 µM],i,-10%
CCN=c1scc(C)n1/N=C/c1cc(Br)c(O)c(Br)c1,i,3.2µM*,i,-18%
CC(C)c1ccc(Nc2cc(C(=O)NCCCN(C)Cc3ccccc3)c3ccccc3n2)cc1,i,-17%,i,/
CCOc1ccc(OCCN2C(=O)NC3(CCCc4ccccc43)C2=O)cc1 (stereo unspecified),i,35µM*,i,5%

# Source: PubChem BioAssay
